# Results taken from PubChem BioAssay (EPA / NIEHS).
# Calls of active or inactive are those of the source. The calls were made as follows: active = hit-call score of the fitted dose curve at least 0.9, where 1 is the maximum; inactive = score below 0.9.
# Experiment: ATG_ERE_CIS: Attagene CIS-FACTORIAL HepG2 Assay for Estrogen Response Element (ERE) (AID 2282940)
# Details: HepG2 ERE cis-reporter, Attagene RNA transcript; actives raise or lower the signal
# Procedure, shortened: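 After 24 h compound treatment, RNA from transfected HepG2 cells was reverse-transcribed, reporter cDNA PCR-amplified, FAM-labelled, HpaI-cut and resolved by capillary electrophoresis. ERE-driven cis reporter transcripts reflect endogenous factors; gain or loss scored against DMSO.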
Compound,outcome,AC50
CO[Si](C)(OC)c1ccccc1,inactive,
COc1ccc(OC)c(OC)c1,inactive,
CCC/C=C/C=O,inactive,
CC(=O)O[C@]1(C(C)=O)CC[C@H]2[C@@H]3C[C@H](C)C4=CC(=O)CC[C@]4(C)[C@H]3CC[C@@]21C,,9.49 µM (active)
c1ccc2c(c1)c1cccc3ccc4cccc2c4c31,inactive,
Cc1ccc(C=O)cc1,inactive,
COc1nc(C)nc(N)n1,inactive,
Clc1sc(Cl)c(Cl)c1Cl,inactive,
NC(N)=NC(=O)c1nc(Cl)c(N)nc1N,inactive,
CCC(O)CO (stereo not given),inactive,
Nc1cc(N)cc(C(=O)O)c1,inactive,
O=C(O)c1cccc(C(F)(F)F)c1,inactive,
CC[Si](OC(C)=O)(OC(C)=O)OC(C)=O,inactive,
CN1[C@@H]2CC(OC(=O)[C@H](CO)c3ccccc3)C[C@H]1[C@@H]1O[C@@H]12 (stereo not given in full),inactive,
O=C(O)C[C@H](O)C[C@H](O)/C=C/c1c(C2CC2)nc2ccccc2c1-c1ccc(F)cc1,,11.6 µM (active)
CCn1c2ccccc2c2cc(N)ccc21,inactive,
O=[N+]([O-])c1ccc(C=Cc2ccc([N+](=O)[O-])cc2S(=O)(=O)O)c(S(=O)(=O)O)c1,,62.3 µM (active)
CC(=O)O[C@H](CC(=O)[O-])C[N+](C)(C)C,inactive,

# Experiment: ATG_Ets_CIS: Attagene CIS-FACTORIAL HepG2 Assay for human Erythroblast Transformation Specific (ETS) (AID 2282941)
# Details: HepG2 ETS cis-reporter transcription, actives raise or lower the signal
# Procedure, shortened: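 RT-PCR/capillary electrophoresis fluorescence read-out of reporter mRNA; HepG2 transient multi-reporter transfection; 24 h compound exposure; gain or loss of signal fitted bidirectionally relative to DMSO.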
row,Compound,outcome
1,CO[Si](C)(OC)c1ccccc1,inactive
2,COc1ccc(OC)c(OC)c1,inactive
3,CN(C)CCOCCN(C)C,inactive
4,CC(=O)O[C@]1(C(C)=O)CC[C@H]2[C@@H]3C[C@H](C)C4=CC(=O)CC[C@]4(C)[C@H]3CC[C@@]21C,inactive
5,O=C(O)c1cn(-c2ccc(F)cc2)c2cc(N3CCNCC3)c(F)cc2c1=O,inactive
6,c1ccc2c(c1)c1cccc3ccc4cccc2c4c31,inactive
7,Cc1cccc(C)c1[N+](=O)[O-],inactive
8,COc1nc(C)nc(N)n1,inactive
9,CCCCCCCCCCCCOCCO,inactive
10,Clc1sc(Cl)c(Cl)c1Cl,inactive
11,NC(N)=NC(=O)c1nc(Cl)c(N)nc1N,inactive
12,O=c1[nH]c(=O)n([C@H]2CCCO2)cc1F,inactive
13,CO[Si](CCCn1c(=O)n(CCC[Si](OC)(OC)OC)c(=O)n(CCC[Si](OC)(OC)OC)c1=O)(OC)OC,inactive
14,Nc1cc(N)cc(C(=O)O)c1,inactive
15,CCCC(=O)OCCC(C)CCC=C(C)C (stereo not given),inactive
16,O=C(O)c1cccc(C(F)(F)F)c1,inactive

row,Compound,outcome
1,CC[Si](OC(C)=O)(OC(C)=O)OC(C)=O,inactive
2,CCCCCCCCC=O,inactive
3,CCCCOCCOCCSC#N,inactive
4,CCCCCCCCCCCCSC,inactive
5,CN1[C@@H]2CC(OC(=O)[C@H](CO)c3ccccc3)C[C@H]1[C@@H]1O[C@@H]12 (stereo not given in full),inactive
6,O=C(O)C[C@H](O)C[C@H](O)/C=C/c1c(C2CC2)nc2ccccc2c1-c1ccc(F)cc1,inactive
7,CCn1c2ccccc2c2cc(N)ccc21,inactive
8,COc1cccc(OC)c1,inactive
9,O=[N+]([O-])c1ccc(C=Cc2ccc([N+](=O)[O-])cc2S(=O)(=O)O)c(S(=O)(=O)O)c1,inactive
10,CC(C)C1CCC(O)CC1 (stereo not given),inactive
11,CC(=O)O[C@H](CC(=O)[O-])C[N+](C)(C)C,inactive
12,C=C(C)C(=O)OCCOC(=O)CC(C)=O,inactive
13,O=C=NC1CCC(CC2CCC(N=C=O)CC2)CC1 (stereo not given),inactive
14,O=c1cc(-c2ccccc2)oc2cc(O)cc(O)c12,inactive
15,O=c1[nH]nnc2ccccc12,inactive
16,OCCOc1cccc(OCCO)c1,inactive
